ELG1 genotoxic = qHTS screen for small molecules that induce genotoxicity in human embryonic kidney (HEK293T) cells expressing luciferase-tagged ELG1; HEK293T ELG1-luciferase reporter, luminescence, 16 h; Potency, µM (highest dose often 46 µM), for the others: at the top dose activity change, positive = activation, most hits filed as activators; 330,000 tested, 1.3% active; AID 504466, 2011; further: % of control where 0% means no effect; nearly all actives have a fitted effect of over 60% in size
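ELG1-luciferase HEK293T cells, 2,000/well; compound pinned in; 16 hr, 37 °C, 5% CO2; ONE-Glo, 30 min RT; luminescence on CCD imager.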
Rab9 prom act = qHTS Assay for Rab9 Promoter Activators; AID 485297, 2010; Huh7 Rab9 promoter-luciferase reporter, luminescence, 24 h; 320,000 tested, 2.8% active; Potency, µM (highest dose often 9.22 µM), for the others: top-dose activation, negative = inhibition, hits mostly activators; further: % of control where 0% means no effect; nearly all actives have a fitted effect of over 60% in size
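Luminescence read-out: Huh7 cells stably expressing Rab9-luciferase, treated 24 h with compound at 37 °C, then lysed with luciferase reagent for 10 min at ambient before reading.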
SMN2 splice up = qHTS Assay for Enhancers of SMN2 Splice Variant Expression | Potency, µM (top dose mostly 46.1 µM), without a hit: at the highest dose activity change, positive = activation, actives largely listed as activators | AID 1458, 2008 | 210,000 tested, 2.8% active | HEK293 SMN2-luciferase splicing reporter, luminescence, 30-36 h; further: % of control where 0% means no effect; nearly all actives have a fitted effect of over 55% in size
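HEK293 cells carry an SMN2 […]–luciferase reporter in which exon 7 inclusion puts luciferase in frame. Cells were plated 10-12 h before compound addition, then incubated 30-36 h at 37C. ONE-Glo luminescence was read; sodium butyrate at 4.5 mM final served as control.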
p53 reactivation = qHTS assay for re-activators of p53 using a Luc reporter. AID 504706, 2011. Potency, µM (top dose mostly 92.2 µM), inactives show top-dose activity change, positive = activation, hits mostly activators. H1299 p53-A138V BP100-luciferase reporter, luminescence, 24 h. 320,000 tested, 0.063% active; further: % of control where 0% means no effect; nearly all actives have a fitted effect of over 45% in size
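H1299 (p53-null), stable ts p53-A138V + BP100-Luc; 1000 cells/well, Opti-MEM/10% FBS; cpd 4 pt, 1:5; 24 h, 37 deg C, 5% CO2; detection reagent 10 min RT; luminescence.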
NPC1 promoter act = qHTS Assay for NPC1 Promoter Activators; Huh7 NPC1 promoter luciferase reporter, 24 h; Potency, µM (top dose mostly 9.22 µM), for the others: at the highest dose activation, actives largely listed as activators; 320,000 tested, 2.4% active; AID 485313, 2010; further: % of control where 0% means no effect; nearly all actives have a fitted effect of over 60% in size
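Stable NPC1-promoter luciferase Huh7 line; cpd (DMSO) 24 h, 37 °C, 5% CO2; Amplite luciferase reagent 10 min RT; luminescence readout. qHTS format.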
FLuc modulator = qHTS profiling assay for firefly luciferase inhibitor/activator using purifed enzyme and Km concentrations of substrates (counterscreen for miR-21 project) | 360,000 tested, 6.9% active | purified FLuc, Km substrates, luminescence inhibition | Potency, µM (series often up to 57.5 µM), for the others: at the top dose activity change, negative = inhibition, usual class: inhibitors | AID 588342, 2011;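 further: plate controls were vehicle for no effect and reference inhibitor for full effect; nearly all actives have a fitted effect of over 55% in size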
Target sequence (P08659 whole entry, looked up): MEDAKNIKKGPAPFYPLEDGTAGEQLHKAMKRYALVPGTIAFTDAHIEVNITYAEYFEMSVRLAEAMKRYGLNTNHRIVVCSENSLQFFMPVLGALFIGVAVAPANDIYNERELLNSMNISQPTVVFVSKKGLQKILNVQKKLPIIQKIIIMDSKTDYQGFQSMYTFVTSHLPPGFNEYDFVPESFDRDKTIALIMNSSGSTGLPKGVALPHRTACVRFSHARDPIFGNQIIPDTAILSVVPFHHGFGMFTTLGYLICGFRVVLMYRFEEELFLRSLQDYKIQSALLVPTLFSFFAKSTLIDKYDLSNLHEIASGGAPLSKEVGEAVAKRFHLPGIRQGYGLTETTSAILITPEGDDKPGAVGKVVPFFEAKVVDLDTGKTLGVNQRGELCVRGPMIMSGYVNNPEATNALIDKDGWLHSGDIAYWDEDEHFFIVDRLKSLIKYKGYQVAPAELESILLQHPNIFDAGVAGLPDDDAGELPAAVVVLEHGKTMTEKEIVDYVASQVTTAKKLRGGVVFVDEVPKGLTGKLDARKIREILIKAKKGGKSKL
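Biochemical qHTS of compounds, final roughly 60 µM downward over six points, against 10 nM purified firefly luciferase using Km concentrations of substrates (10 uM D-luciferin, 10 uM ATP) in Tris acetate pH 7.5 buffer; luminescence output.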
The depositor's hits bear a star; ? = inconclusive; · = not tested or not shown; [ ] = remark or other dose. Only some compounds are listed: those with a hit (about 7.3% of all), similar ones and a draw of the others. The call rests on the fitted dose curve; in most records, active means well fitted curve in the direction sought with a large enough effect; inconclusive means small, poorly fitted or top-dose-only effect, or another doubt; inactive means no such curve, though single readings can be large; an effect the other way counts as inactive or inconclusive. Potency means the concentration at half of the fitted maximal effect.

SMILES | ELG1 genotoxic | Rab9 prom act | SMN2 splice up | p53 reactivation | NPC1 promoter act | FLuc modulator
Fc1ccc(/C=N/Nc2cc(N3CCOCC3)ncn2)cc1 | 17% | ? | · | 4% | ? | ?
O=C(C1CC1)N1CCN(c2nc3c(F)cc(F)cc3s2)CC1 | · | · | · | · | · | -19%
O=c1c(-c2ccc(O)cc2)coc2cc(OC3OC(CO)C(O)C(O)C3O)cc(O)c12 (stereo not drawn) | 15µM* | ? | ? | ? | ? | 24µM*
COC(=O)c1cccc(C23CC4(C2)[C@H](CN(CC2CCCCC2)[C@@H]4c2ccccc2)C3c2ccc(Cl)nc2)c1 (stereo partly drawn) | · | · | -12% | · | · | ·
Nn1c(SCC(=O)Nc2ccc3c(c2)OCCO3)nnc(CCC(=O)O)c1=O | -1% | -3% | · | 4% | -4% | 13µM*
COc1ccccc1NC(=O)CN1C(=O)CC(c2ccc(C)c(C)c2)=Nc2ccccc21 | · | · | · | · | · | 13µM*
COC(=O)N/N=C(\C)c1ccc(Br)cc1 | 10% | 25% | -34% | 8% | 3% | ?
COc1cc(C(=O)Nc2ccc3ccccc3c2)cc(OC)c1OC | ? | 0% | · | 19% | -21% | 19µM*
COC(=O)C1=NN(C(=O)c2ccccc2)C(O)(c2ccc([N+](=O)[O-])cc2)C1 (stereo not drawn) | -1% | 0% | · | 10% | -2% | 24µM*
CCCC(=O)N1CCN(c2nc3ccccc3s2)CC1 | ? | 1.1µM* | · | ? | 1.4µM* | 7.6µM*
CC1=CC(c2ccccc2)=Nc2ccc(C)cc2N1 | 12µM* | 4µM* | 10µM* | ? | 3.5µM* | 6.7µM*
CCCN(CCC)CCCNC(=O)c1cc2c(=O)n(C)c3ccccc3c2s1 | · | · | 1% | · | · | 2%
CCOc1ccc(CNCc2c(C(=O)O)c(C)n(Cc3ccc(F)cc3Cl)c2C)cc1 | · | · | 8% | · | · | -13%
O=C(NC(=S)Nc1ccc(Cl)cn1)c1cccs1 | ? | 5.6µM* | 13µM* | ? | ? | 3µM*
O=C(CCc1ccccc1)Nc1nc2c(F)cc(F)cc2s1 | 14% | 17% | · | 15% | ? | 17µM*
COc1cc(C)ccc1OCc1cc(C(=O)N2CCN(C3CCCCC3)CC2)no1 | ? | ? | · | ? | ? | 17µM*
CCN(CC)c1ccc(NC(=O)c2ccc3c(c2)OCO3)cc1 | ? | 2.2µM* | · | · | ? | 6.7µM*
CN(C)/C=N/c1nc(-c2ccc3ccccc3c2)cs1 | ? | 0.35µM* | · | ? | 0.5µM* | 4.8µM*
CCCC(=O)Nc1ccc2c(c1)Cc1ccccc1-2 | ? | 2.5µM* | · | · | 1.8µM* | 9.5µM*
O=C(Nc1nnc(-c2ccccc2)s1)c1ccc(F)cc1 | ? | 1.4µM* | ? | 4% | ? | -12%
O=C(NC1CCCc2ccccc21)c1ccccc1Br (stereo not drawn) | -1% | -1% | -11% | 1% | -2% | 0%
COc1cc(/C=N/Nc2ccccn2)ccc1O | 9.2µM* | ? | · | ? | 4% | 6µM*
O=C(COc1ccccc1Cl)Nc1ccc2c(c1)OCCO2 | 4.1µM* | 1.6µM* | · | 26% | 4µM* | 4.8µM*
COc1ccc(-c2cc(C(=O)Nc3ccc(C(N)=O)cc3)c3ccccc3n2)cc1 | 7% | ? | · | 15% | ? | 0.76µM*
O=C(COC(=O)CC1CC2CCC1C2)NCc1ccc(F)cc1 (stereo not drawn) | 1% | · | · | 3% | · | ·
SMILES | ELG1 genotoxic | Rab9 prom act | SMN2 splice up | p53 reactivation | NPC1 promoter act | FLuc modulator
Cc1ccc(-c2nc3c(c(SCC(=O)Nc4cccc(C(=O)O)c4)n2)Cc2cccc(C)c2O3)cc1 | · | -2% | 7% | · | 8% | ?
Cc1nc(C#N)c(N/N=C/c2cccc(Cl)c2)o1 | ? | ? | 11µM* | ? | ? | 4.8µM*
CCC(C)(C)NC(=O)C1CCC(CNS(=O)(=O)c2ccc3c(c2)CC(C)N3C(C)=O)CC1 (stereo not drawn) | · | · | · | · | · | -1%
C[N+]1(CCC[N+]2(C)C[C@H]3[C@H](C2)[C@H]2C=C[C@@H]3CC2)CCOCC1 (stereo partly drawn) | · | · | -16%[9.22 µM] | · | · | ·
CCc1c(C)sc(NC(=O)c2cc(-c3ccc(OC)cc3)on2)c1C#N | · | · | -5% | · | · | -3%
Cn1c(=O)cnc2cnc(Nc3ccccc3)nc21 | · | · | 21% | · | · | ·
c1ccc2[nH]c(SCC3CCCCO3)nc2c1 (stereo not drawn) | ? | 1.4µM* | 188% | 19% | 1.8µM* | 19µM*
COc1cc(OC)cc(C(=O)/C=C2\Sc3ccccc3N2C)c1 | ? | ? | · | 2% | ? | 7.6µM*
O=C(c1cc(-c2cccs2)nc2ccccc12)N1CCN(CCO)CC1 | -4% | -7% | · | -11% | -1% | ?
COc1ccccc1COC(=O)N/C=C/c1ccco1 | 10% | ? | ? | 3% | ? | 15µM*
CCOC(=O)c1[nH]c2ccc(OC)cc2c1NC(=O)c1ccc(OC)c(OC)c1 | 1% | -2% | -1% | -14% | -8% | -16%
Cc1ccc(C(=O)NCC(c2cccs2)S(=O)(=O)c2cccs2)cc1 (stereo not drawn) | · | · | · | · | · | 4%
O=C(NC(=S)Nc1ccccn1)c1ccc([N+](=O)[O-])cc1 | ? | 1µM* | 2.8µM* | ? | 2µM* | 5.4µM*
CC(CC(=O)N(C)c1c(N)n(Cc2ccccc2)c(=O)[nH]c1=O)c1ccccc1 (stereo not drawn) | -1% | 2% | · | -1% | 2% | -2%
Cn1cccc1CNC(=O)Nc1ccc(Cl)c(Cl)c1 | ? | 3.2µM* | ? | 22% | 4µM* | 8.5µM*
CS(=O)(=O)N1CCN(c2ccc(NC(=S)NC(=O)c3cccs3)cc2)CC1 | 3% | -8% | · | 4% | 3% | -2%
O=C(/C=C/c1ncc(C(F)(F)F)cc1Cl)OCc1ccccc1 | -1% | -1% | 5% | 7% | -1% | -7%
Cc1ccc(/C=C(\C#N)c2nc3ccccc3c(=O)[nH]2)cc1 | · | · | 1% | · | · | -1%
CCOc1ccccc1OCC(=O)Nc1nc2ccccc2[nH]1 | -3% | 12% | 11% | -1% | -1% | 15µM*
O=C(c1cccc(-c2nnc(-c3ccccc3)o2)c1)N1CCCCCC1 | ? | ? | ? | 28% | ? | 17µM*

Screens from PubChem.
